# Compound activity (PubChem)
# Cruzain noTriton: cruzain (T. cruzi) inhibition without detergent | P25779 | purified cruzain, Z-FR-AMC fluorescence, no detergent | Potency, µM, without a hit: max response, negative = inhibition, most hits filed as inhibitors | hit rate 2.3% among 200,000 | AID 1476;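 further: plate controls were enzyme without inhibitor for no effect and buffer without enzyme for full effect; nearly all actives have a fitted effect of over 40% in size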
# Target sequence (P25779 123-467 limits assumed): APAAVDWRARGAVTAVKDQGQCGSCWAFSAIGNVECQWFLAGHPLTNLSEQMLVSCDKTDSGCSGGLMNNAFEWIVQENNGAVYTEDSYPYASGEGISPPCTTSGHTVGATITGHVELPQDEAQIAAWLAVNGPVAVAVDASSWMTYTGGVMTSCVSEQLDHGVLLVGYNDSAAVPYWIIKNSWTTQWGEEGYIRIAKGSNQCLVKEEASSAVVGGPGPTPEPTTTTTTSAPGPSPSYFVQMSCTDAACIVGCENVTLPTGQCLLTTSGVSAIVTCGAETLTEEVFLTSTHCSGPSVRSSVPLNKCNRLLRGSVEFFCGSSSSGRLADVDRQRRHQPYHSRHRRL
#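 Detergent-free condition (0.00005% Triton X-100) in acetate buffer pH 5.5 with DTT. 1.5 nM enzyme and compound were pre-mixed 15 min, then 2 uM Z-FR-AMC substrate added; reaction progress from fluorescence change between first and third reads (60 s).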
# Cruzain inh Det: inhibitors of Trypanosoma cruzi cruzain with detergent. hit rate 0.43% among 200,000. Potency, µM, without a hit: max response, negative = inhibition, hits mostly inhibitors. purified cruzain, Z-FR-AMC fluorescence, 0.01% Triton;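 further: plate controls were neutral wells for no effect and buffer without enzyme for full effect; nearly all actives have a fitted effect of over 40% in size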
#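 Read-out: AMC fluorescence (360 nm excitation, 450 nm emission), four reads over 2 min, first-to-third difference used. Conditions: cruzain 1.5 nM, Z-FR-AMC 2 uM, pH 5.5 acetate, 5 mM DTT, 0.01% Triton X-100.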
# Starred values were filed as active, the others as inactive; ? = inconclusive. The list is not random: actives were taken first. Their share in the collection is about 2.5%. The call rests on the fitted dose curve; in most records, active means well fitted curve in the direction sought with a large enough effect; inconclusive means small, poorly fitted or top-dose-only effect, or another doubt; inactive means no such curve, though single readings can be large; an effect the other way counts as inactive or inconclusive. Potency means the concentration at half of the fitted maximal effect.
SMILES,Cruzain noTriton,Cruzain inh Det
C[C@H](Oc1ccc(Oc2cnc3ccc(Cl)cc3n2)cc1)C(=O)O,1%,2%
CNc1oc(-c2ccc(C)cc2)nc1P(=O)(c1ccccc1)c1ccccc1,-28%,11µM*
COc1ccccc1CNC(=O)CCn1c(=O)c2ccccc2n(CC(=O)Nc2cc(Cl)ccc2C)c1=O,-1%,-1%
O=C(C#Cc1cccc([N+](=O)[O-])c1)c1ccccc1,-21%,8.9µM*
Cc1nc(SCC(=O)c2cc3ccccc3oc2=O)c(C#N)c(-c2ccccc2)c1C(=O)Nc1ccccc1,20µM*,-1%
CCCCN(C)S(=O)(=O)c1cc(-c2cc(C)no2)ccc1C,19%,-5%
Cc1ccc(CNC(=O)c2cc3c(=O)n(Cc4cccnc4)ccc3nc2C)cc1,3%,-1%
Cc1cc(-c2ccc(N=Nc3cc(S(=O)(=O)O)c4ccccc4c3N)c(C)c2)ccc1N=Nc1cc(S(=O)(=O)O)c2ccccc2c1N,?,7.9µM*
O=C(N/N=C/c1cccnc1)/C(=C\c1cccs1)NC(=O)c1ccccc1,-7%,-12%
Cc1cc2nn(-c3cccc4ccccc34)nc2cc1N,16µM*,-3%
Cc1cccc(C(=O)NNC(=O)c2cc3cc4ccccc4nc3s2)c1,20µM*,4%
COc1cc(NC(=O)N2CCC3(CC2)Nc2cc(F)ccc2-n2cccc23)cc(OC)c1OC,?,-7%
CCOC(=O)c1c(NC(=O)c2ccc(S(=O)(=O)N(C)C3CCCCC3)cc2)sc2c1CCN(C(C)C)C2,14%,-1%
O=C(Nc1ccccc1Cl)C1CCN(c2nc3ccccc3[nH]2)CC1,-9%,2%
CCOc1c(Cl)cc(/C=N/NC(N)=S)cc1OC,0.5µM*,2.5µM*
Cc1ccc2nc(/C(C#N)=C\c3ccc(Oc4ccc(C(F)(F)F)cc4[N+](=O)[O-])cc3)[nH]c2c1,7.9µM*,-2%
Cc1cc2ccccc2n1CCNC(=O)C1CCCC1,-6%,4%
O=C(NCCc1cn2ccccc2n1)C1CCCCC1,16µM*,-4%
COc1ccc(Cl)cc1-c1ccc(C(=O)O)o1,-2%,-2%
Cc1ccc(NC(=O)C2CCC(CNS(=O)(=O)c3csc(C(N)=O)c3)CC2)cc1Cl (configuration not stated),1%,1%
COc1cccc([C@@H]2Oc3ccc(OC)cc3C[C@H]2OC(=O)N[C@H]2CCCc3ccccc32)c1,-10%,-2%
Cc1ccc(-c2nc3n(n2)C(c2ccccc2Cl)C=C(c2ccc(Cl)cc2)N3)cc1 (configuration not stated),-7%,-3%
CCOc1ccc(-c2nc(Cn3c(=O)cc(-c4ccccc4)c4c(C)nn(C)c43)c(C)o2)cc1OC,-3%,-2%
O=C(O)CSc1ccc([N+](=O)[O-])cc1[N+](=O)[O-],2%,-1%
COCCn1c(=N)c(C(=O)NCc2ccco2)cc2c(=O)n3ccccc3nc21,?,-5%
SMILES,Cruzain noTriton,Cruzain inh Det
Cc1nnc(N2CCCC(C(=O)NCCc3ccc(Cl)cc3)C2)c2nn(-c3ccccc3)c(C)c12 (configuration not stated),7%,-5%
NC(=S)N/N=C/C=C/c1ccccc1,16µM*,25µM*
Cc1ccc(C(=O)NCC(=O)OCC(=O)Nc2ccccc2[N+](=O)[O-])cc1,7.9µM*,11µM*
O=C(N1CCOCC1)C12CCC3CC(CC(C3)C1)C2,-2%,4%
Cc1ccc(-c2nc(-c3nccc4ccccc34)oc2-c2ccccc2)cc1,-4%,0%
Cc1cccc(Nc2nnc(-c3ccc(C)c(S(=O)(=O)NCC4CCCO4)c3)c3ccccc23)c1 (configuration not stated),20%,-9%
Cc1ccc(CNC(=O)Cn2nc(C)n3cccc3c2=O)cc1,-1%,-4%
Cc1ccccc1OCC(=O)NCCc1nc2ccccc2[nH]1,3.2µM*,5µM*
Cc1cc(C)cc(NC(=O)CSc2nc3c(oc4ccccc43)c(=O)n2-c2ccccc2F)c1,20µM*,-1%
O=C(Cn1c(=O)n(Cc2ccco2)c(=O)c2sc3ccccc3c21)Nc1ccc(F)cc1F,-2%,-4%
Clc1ccc(Cl)c(Nc2ccnc(SCc3ccccc3)n2)c1,-12%,-6%
CCOc1ccc(C(=O)c2cn(CC(=O)Nc3ccc(F)cc3)c3cc4c(cc3c2=O)OCCO4)cc1,?,-5%
Cc1c(C(=O)NCc2ccc3c(c2)OCO3)oc2ccc(S(=O)(=O)N3CCCCC3)cc12,?,3%
NCCNC(=S)S,4%,1%
CCOc1ccccc1CN1CCc2nc(Nc3ccc4c(c3)OCCO4)ncc2C1,2%,-2%
Cc1cc(C)c2[nH]c(=O)c(CN(Cc3cccs3)C(=S)NCc3ccco3)cc2c1,?,-3%
CC(C)CC(=O)OCc1cc(=O)n2nc(C3CCCCC3)sc2n1,7%,-3%
COc1cccc(C(=O)Nc2ccc(-n3nncc3-c3ccccc3)cc2)c1,-5%,2%
Cc1ccc(S(=O)(=O)c2cn(CC(=O)Nc3cccc(Cl)c3)c3ccccc3c2=O)cc1,32µM*,-2%
Cc1c(C(=O)Nc2ccc(F)cc2F)oc2ccc3c(c12)C(=O)CC(C)(C)O3,-21%,-3%
CC1CCC(C(=O)NC(C(=O)OCC(=O)c2ccc(Br)cc2)C(C)C)CC1 (configuration not stated),-23%,14µM*
N[C@@H](CSC1(c2ccc(Cl)cc2)c2ccccc2-c2ccccc21)C(=O)O,1%,-4%
Clc1nc2ccccc2cc1/C=N/Nc1nc2ccccc2[nH]1,?,28µM*
Cc1ccccc1OC(=O)CSc1nnc(-c2ccc3c(c2)OCO3)o1,4%,-6%
CCCCCCC(=O)Nc1c(O)c2ccccc2[nH]c1=O,?,-1%
SMILES,Cruzain noTriton,Cruzain inh Det
Cc1cc2ccc(=O)oc2cc1OC[C@@H](O)C(C)(C)O,40µM*,-16%
COCCCNc1nc2c(-c3ccccc3)nnn2c2ccccc12,3%,0%
CCOc1ccc2nc(NC(=O)Nc3ccccc3)sc2c1,?,4%
COc1ccccc1NS(=O)(=O)c1cccc(C(=O)N/N=C/c2ccc(N3CCOCC3)cc2)c1,?,-7%
Fc1ccc2c(Cl)c(-c3nnc(-c4cccs4)o3)sc2c1,10µM*,4%
Cc1cc(C)c(S(=O)(=O)NCCc2cc3ccc(C)cc3[nH]c2=O)c(C)c1,6%,0%
O=C(c1ccccc1)[C@H]1[C@H](c2ccccc2)[C@@]2(N=C(c3ccccc3)OC2=O)C2c3ccccc3C=NN21 (some centres not stated),10µM*,-7%
FC(F)(F)c1cnc(-c2cnc3c(-c4ccc(Cl)cc4)cnn3c2)c(Cl)c1,10µM*,5%
Cc1ccccc1-c1nc(CN2CCC(C(=O)NCc3ccc(F)cc3)CC2)c(C)o1,-16%,-2%
COc1ccc(C2CC(=O)c3cc(-c4nc(-c5cccc([N+](=O)[O-])c5)cs4)c(=O)n(-c4ccccc4N)c3C2)cc1 (configuration not stated),?,-3%
COC(=O)c1ccc(-c2nc3cc(Cl)c(N)cc3s2)cc1,7.9µM*,6%
CC1=NNC(=S)NCCCN2CCN(CCCNC(=S)NN=C(C)C=NNC(=S)NCCCN3CCN(CCCNC(=S)NN=C1)CC3)CC2,-1%,-2%
CC(C)C1=Nc2cccc3cccc(c23)N1,-10%,1%
CCN(CC)CCn1c(-c2ccccc2)nc2c(NCCOC)nc(C)nc21,-2%,6%
